The values below come from the antibiotic and cytotoxicity screens of Wong et al. (2023).

Hit rate of the full screen: of about 39,000 compounds, about 500 (1.3%) were called active. For the sample, actives were picked, then their nearest neighbours and some compounds at random.

This assay deals with S. aureus RN4220. The assay can be described thus: growth inhibition call (relative growth <= 0.2). Particulars: 50 µM.
For the compound `COc1ccc2c3c([nH]c2c1)[C@@H](CO)N(C[C@]13CCN(CC1)CC1CCCC1)C(=O)Nc1cccc(c1)F`, the growth inhibition call was “inactive”.
As for `OCc1ncc[nH]1`, the growth inhibition call is “inactive”.
`NC(=O)[C@H]1[C@@H]2C(=O)O[C@@H](c3ccccc3)[C@@H](c3ccccc3)N2[C@@H](c2ccccc2OCCO)[C@]12C(=O)Nc1ccc(C#CC3=CCCCC3)cc12`: the growth inhibition call is “inactive”.
The value for `COCCOC(=O)N1C(=O)[C@@]2(c3cc(C#CCC(C(=O)OC)C(=O)OC)ccc31)[C@H](C(=O)N1CCCCCCC1)[C@H]1C(=O)O[C@H](c3ccccc3)[C@H](c3ccccc3)N1[C@@H]2c1ccc(O)cc1` was “active”.
Regarding `C[C@@H]1CCCCO[C@@H](CN(C)C(=O)NC2CCCCC2)[C@@H](C)CN([C@H](C)CO)C(=O)c2cc(NC(=O)Nc3cccc4ccccc34)ccc2O1`, the growth inhibition call is “inactive”.
With `CCCC[P+](CCCC)(CCCC)Cc1ccc(NC(=O)[C@H](Cc2ccc3ccccc3c2)N/C(=N/C2CCCCC2)NC2CCCCC2)cc1` the entry was “active”; with `C[C@@H]1CN([C@@H](C)CO)C(=O)CCCn2nncc2CO[C@@H]1CN(C)C(=O)Nc1cccc(C(F)(F)F)c1`, “inactive”; with `CC(C)NC(=O)N(C)C[C@H]1Oc2ccc(NC(=O)Nc3ccc4c(c3)OCO4)cc2CC(=O)N([C@@H](C)CO)C[C@H]1C`, “inactive”.
The value for `CC1(C)S[C@@H]2[C@H](NC(=O)C3(N)CCCCC3)C(=O)N2[C@H]1C(=O)O` was “active”; that for `O=C(O)c1cn(C2CC2)c2cc(N3CCNCC3)c(F)cc2c1=O` was “inactive”; that for `COc1ccc(O)cc1` was “inactive”.
The value for `C[C@H](CO)N1C[C@H](C)[C@H](CN(C)C(=O)Cc2cccnc2)Oc2cc(-c3cncnc3)ccc2S1(=O)=O` was “inactive”; that for `C[C@@H]1CN([C@H](C)CO)C(=O)c2cc(NC(=O)Nc3ccc4c(c3)OCO4)ccc2O[C@@H](C)CCCCO[C@@H]1CN(C)C(=O)CCC(F)(F)F` was “inactive”.
Take `C[C@@H]1CCCCO[C@H](CN(C)C(=O)Nc2ccc(C(F)(F)F)cc2)[C@H](C)CN([C@@H](C)CO)C(=O)c2cc(NC(=O)Nc3ccc(C(F)(F)F)cc3)ccc2O1`: the growth inhibition call was “inactive”.
The value for `O=C1OCCN1N=Cc1ccc([N+](=O)[O-])o1` was “active”.
With `C[C@H](CO)N1C[C@H](C)[C@H](CN(C)C(=O)CCC(F)(F)F)OCCCC[C@H](C)Oc2ccc(NC(=O)C3CCCCC3)cc2C1=O` the entry was “inactive”.
With `CCCN(C)C[C@@H]1OCCCC[C@@H](C)Oc2ccc(NC(=O)c3ccccc3)cc2C(=O)N([C@H](C)CO)C[C@@H]1C` the entry was “inactive”; with `C[C@@H]1CN([C@H](C)CO)C(=O)c2cc(C#CCN(C)C)cnc2O[C@@H]1CN(C)S(=O)(=O)c1cn(C)cn1`, “inactive”; with `Cc1noc(C)c1S(=O)(=O)Nc1cccc2c1O[C@@H](CN(C)S(=O)(=O)c1cccs1)[C@@H](C)CN([C@H](C)CO)C2=O`, “inactive”.
For the compound `O=C(NCCO)c1nc(NCCO)c2ccccc2n1`, the growth inhibition call is “inactive”.
As for `COc1ccc(Nc2ccc(-c3ccncc3)s2)cc1Cl`, the growth inhibition call was “inactive”.
As to `O=C(N[C@@H](c1ccc(-c2ccccc2)cc1)c1cnccn1)C1CCN(Cc2cccc(C(F)(F)F)c2)CC1`, the growth inhibition call was “inactive”.
The value for `CC(C)NC(=O)N(C)C[C@@H]1Oc2c(NS(=O)(=O)c3ccc(F)cc3)cccc2C(=O)N([C@H](C)CO)C[C@H]1C` was “inactive”; that for `Cc1nnc(SCC2=C(C(=O)[O-])N3C(=O)C(NC(=O)Cn4cnnn4)C3SC2)s1.[Na+]` (centres undefined) was “active”.
For `C[C@@H]1CN([C@@H](C)CO)C(=O)c2cccc(NC(=O)Nc3ccc(F)cc3)c2O[C@H]1CN(C)C(=O)Nc1ccc(C(F)(F)F)cc1`, the growth inhibition call is “inactive”.
As for `O=C(C[C@@H]1CC[C@H](NC(=O)CN2CCOCC2)[C@@H](CO)O1)NCCc1ccccc1`, the growth inhibition call was “inactive”.
The value for `COC(=O)N/N=C/c1c[n+]([O-])c2ccccc2[n+]1[O-]` was “inactive”; that for `C[C@H](CO)N1C[C@H](C)[C@H](CN(C)C(=O)CCC(F)(F)F)OCCCC[C@H](C)Oc2ccc(NC(=O)Nc3ccccc3)cc2C1=O` was “inactive”; that for `C[N+](C)(C)CCCCCCNC(=O)[C@@H]1C[C@@H]2C(=O)N[C@@H](CCCC[N+](C)(C)C)C(=O)N2[C@@H]1c1ccc(O)cc1` was “active”.
The value for `COc1ccc(NC(=O)Nc2ccc3c(c2)C(=O)N([C@H](C)CO)C[C@H](C)[C@@H](CN(C)C(=O)c2ccccc2)OCCCC[C@H](C)O3)cc1` was “inactive”; that for `Cc1noc(C)c1NC(=O)N(C)C[C@@H]1OCCCC[C@@H](C)Oc2ccc(NC(=O)c3ccccc3)cc2C(=O)N([C@H](C)CO)C[C@@H]1C` was “inactive”.
`Cc1[nH]c2ccccc2c1C(=O)CSc1ccc(Cl)cc1`: the growth inhibition call is “inactive”.
With `CC[C@@H](C)NCCCCOc1ccc(Cl)cc1C(C)(C)C`, the growth inhibition call is “active”.
With `Cc1ccc(S(=O)(=O)N(C)C[C@H]2Oc3c(NC(=O)C4CC4)cccc3C(=O)N([C@@H](C)CO)C[C@@H]2C)cc1` the entry was “inactive”; with `CN(CCCCCCCCCCN(C)C(=O)Oc1cccc([N+](C)(C)C)c1)C(=O)Oc1cccc([N+](C)(C)C)c1`, “active”.
With `COCC1=C(C(=O)OC(C)OC(=O)OC(C)C)N2C(=O)C(NC(=O)C(=NOC)c3csc(N)n3)C2SC1` (centres undefined) the entry was “inactive”; with `O=C1NCc2ccccc21`, “inactive”; with `C[C@H]1CN([C@@H](C)CO)C(=O)c2cccc(NS(C)(=O)=O)c2O[C@@H]1CN(C)S(=O)(=O)c1ccc(F)cc1`, “inactive”.
With `NNCCc1ccccc1.O=S(=O)(O)O`, the growth inhibition call was “inactive”.
The value for `COC(=O)CCCCCCC(=O)Nc1ccc(NC(=O)CCCC[P+](c2ccccc2)(c2ccccc2)c2ccccc2)cc1` was “active”.
The value for `COc1ccc(S(=O)(=O)Nc2ccc3c(c2)CC(=O)N([C@@H](C)CO)C[C@H](C)[C@@H](CN(C)S(C)(=O)=O)O3)cc1` was “inactive”; that for `CN(C)c1cc(NC(=O)CNC(C)(C)C)c(O)c2c1C[C@H]1C[C@H]3[C@H](N(C)C)C(=O)C(C(N)=O)=C(O)[C@@]3(O)C(=O)[C@H]1C2=O` was “inactive”; that for `CCCCCCCCCC(=O)N[C@H]1[C@H](Oc2c3cc4cc2Oc2ccc(cc2Cl)[C@@H](O[C@@H]2O[C@H](CO)[C@@H](O)[C@H](O)[C@H]2NC(C)=O)[C@@H]2NC(=O)[C@H](NC(=O)[C@@H]4NC(=O)[C@H]4NC(=O)[C@@H](Cc5ccc(c(Cl)c5)O3)NC(=O)[C@@H](N)c3ccc(O)c(c3)Oc3cc(O)cc4c3)c3ccc(O)c(c3)-c3c(O[C@H]4O[C@H](CO)[C@@H](O)[C@H](O)[C@@H]4O)cc(O)cc3[C@H](C(=O)O)NC2=O)O[C@H](CO)[C@@H](O)[C@@H]1O` was “active”.
As for `O=C(O)C1=C[C@@H](O)[C@H](O)[C@H](O)C1`, the growth inhibition call was “inactive”.
In the case of `C[C@@H]1CN([C@@H](C)CO)C(=O)c2cccc(NS(=O)(=O)c3ccc(F)cc3)c2O[C@H]1CN(C)C(=O)Nc1ccc(C(F)(F)F)cc1`, the growth inhibition call is “inactive”.
With `CC(=O)N1[C@H](CNC(=O)CN2CCOCC2)[C@H](c2ccccc2)[C@@H]1CO`, the growth inhibition call was “inactive”.
As to `C=CC1=C(C(=O)O)N2C(=O)[C@@H](NC(=O)/C(=N/O)c3csc(N)n3)[C@H]2SC1`, the growth inhibition call was “active”.
With `C[C@H](CO)N1C[C@H](C)[C@@H](CN(C)C(=O)Nc2cccc3ccccc23)Oc2c(NC(=O)Nc3ccc(C(F)(F)F)cc3)cccc2C1=O` the entry was “active”.
With `COc1ccc(NC(=O)Nc2cccc3c2O[C@@H](CN(C)C(=O)Nc2ccc(C(F)(F)F)cc2)[C@@H](C)CN([C@@H](C)CO)C3=O)cc1`, the growth inhibition call was “inactive”.
With `CCC[C@@H]1C[C@@H](C(=O)N[C@@H]([C@H]2O[C@H](SC)[C@H](OP(=O)(O)O)[C@@H](O)[C@H]2O)[C@H](C)Cl)N(C)C1` the entry was “inactive”.
Consider `CO[C@@H]1CN(C)C(=O)c2cc(NC(=O)CC(F)(F)F)ccc2OC[C@@H](C)N(C(=O)C2CCOCC2)C[C@@H]1C`, for which the growth inhibition call was “inactive”.
With `Cc1noc(C)c1S(=O)(=O)N(C)C[C@H]1Oc2ccc(NS(=O)(=O)c3ccccc3)cc2CC(=O)N([C@H](C)CO)C[C@@H]1C` the entry was “inactive”; with `C[C@@H]1CN([C@@H](C)CO)C(=O)c2cc(NS(=O)(=O)c3ccc(F)cc3)ccc2O[C@H]1CN(C)C(=O)Nc1ccc(C(F)(F)F)cc1`, “inactive”.
In the case of `COc1ccc2cc(-c3cc(-c4cc(Cl)cc(Cl)c4)nn3[C@@H](C)c3ccc(C(=O)NCCC(=O)O)cc3)ccc2c1`, the growth inhibition call was “inactive”.
The value for `CCC(=O)Nc1ccc2ccccc2c1` was “inactive”.
The value for `C[C@H]1CN([C@@H](C)CO)C(=O)c2cc(NC(=O)c3ccncc3)ccc2O[C@@H]1CN(C)S(=O)(=O)c1ccc(F)cc1` was “inactive”.
Take `Nc1nnc(-c2ccc([N+](=O)[O-])o2)o1`: the growth inhibition call is “active”.
For `C[C@H]1CCCCO[C@H](CN(C)C(=O)Nc2ccc(F)cc2)[C@@H](C)CN([C@@H](C)CO)C(=O)c2cc(NC(=O)Nc3cccc4ccccc34)ccc2O1`, the growth inhibition call was “inactive”.
The value for `O=C(Nc1cc(C(F)(F)F)cc(C(F)(F)F)c1)Nc1cnn(-c2ccc([N+](=O)[O-])cc2)c1C(F)(F)F` was “inactive”; that for `C[C@@H]1CCCCO[C@H](CN(C)S(=O)(=O)c2cn(C)cn2)[C@H](C)CN([C@@H](C)CO)C(=O)c2cc(NS(=O)(=O)c3ccc(F)cc3)ccc2O1` was “inactive”; that for `C[C@H](CO)N1C[C@H](C)[C@H](CN(C)S(C)(=O)=O)Oc2ncc(C#CC(C)(C)O)cc2C1=O` was “inactive”.
The value for `CO[C@@]1(NC(=O)CSC[C@@H](N)C(=O)O)C(=O)N2C(C(=O)O)=C(CSc3nnnn3C)CS[C@@H]21` was “inactive”.
For the compound `Cc1onc(-c2ccccc2)c1C#N`, the growth inhibition call was “inactive”.
`COc1ccc(NC(=O)Nc2ccc3c(c2)C(=O)N([C@@H](C)CO)C[C@H](C)[C@@H](CN(C)S(=O)(=O)c2ccc(Cl)cc2)OCCCC[C@H](C)O3)cc1`: the growth inhibition call is “inactive”.
Regarding `NC[C@@H]1O[C@H](O[C@H]2[C@@H](O)[C@H](O[C@@H]3[C@@H](O)[C@H](N)C[C@H](N)[C@H]3O[C@@H]3O[C@H](CO)[C@@H](O)C[C@H]3N)O[C@@H]2CO)[C@H](N)[C@@H](O)[C@@H]1O[C@H]1O[C@H](CO)[C@@H](O)[C@H](O)[C@@H]1O`, the growth inhibition call is “inactive”.
With `C[C@H](CO)N1C[C@H](C)[C@H](CN(C)S(=O)(=O)c2ccc(F)cc2)Oc2ncc(-c3ccncc3)cc2C1=O` the entry was “inactive”; with `COCCn1c(=NN)[nH]c2ccsc2c1=O`, “inactive”; with `C[C@H]1CN([C@@H](C)CO)C(=O)c2cc(NS(C)(=O)=O)ccc2O[C@H]1CN(C)S(=O)(=O)c1ccccc1`, “inactive”.
As for `COc1cc([C@@H]2c3cc4c(cc3[C@@H](O[C@@H]3O[C@@H]5CO[C@@H](C)O[C@H]5[C@H](O)[C@H]3O)[C@@H]3COC(=O)[C@@H]23)OCO4)cc(OC)c1O`, the growth inhibition call was “inactive”.
